Reference: PubChem BioAssay (NCI)
About 83,000 compounds went through this panel and 20% of them were active in at least one assay; those are over-represented in the sample as a whole.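 The endpoint reported here, percent growth, reads 100 for growth as untreated, 0 for no net growth and -100 for all cells dead.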 Unmarked numbers belong to inactive results. The source made the active and inactive calls.

These compounds were tested on BT-549 breast (assay: NCI-60 one-dose screen, 48 h (100 = growth as untreated, 0 = no growth, -100 = all killed)). Conditions: 10 µM unless noted.
Method: Growth inhibition of the BT-549 human tumor cell line is measured as a screen for anti-cancer activity. Cells are grown in 96 well plates and exposed to the test compound for 48 hours. Compounds are tested at a single concentration, which is 10^-5 M for most compounds. The reported endpoint is percent growth (GI% or GIPRCNT), where numbers from 0 - 100% represent growth inhibition, and numbers from -100% - 0 represent cell death. For example, a value of 40 represents 60% growth inhibition. A value of 0 means no net growth occurred over the course of the experiment. A value of -40 indicates 40% of cells at the beginning of the experiment died by the end of the experiment. A value of -100 means all cells are dead at the end of the experiment.
NCI-60 Human Tumor Cell Lines Screen was performed using the standard one-dose NCI protocol, which is described in more detail at https://dtp.cancer.gov/discovery_development/nci-60/default.htm.
Compounds with GIPRCNT values below 10 were considered active. Activity score was based on GIPRCNT using the following formula: […]
Score is 0 for GIPRCNT values of 100 or above, 50 for GIPRCNT values of 0, and 100 for GIPRCNT values of -100.

| Compound | growth |
| --- | --- |
| CCN(CC)CCCCCCNc1cc(OC)cc2cccnc12 | 83.9% |
| Clc1cc(Cl)cc(N2N=C(c3cccc(Nc4ccncc4)c3)CC2c2ccc3c(c2)OCO3)c1 (stereo not given) | 93.8% |
| Cc1ccc(/C=C/C(=O)c2ccc(N)cc2)c(C)c1 | 89.6% |
| CC[C@@]12C=CCN3CC[C@]4(c5cc(NC(=O)COc6cc(OCC(=O)Nc7cc8c(cc7OC)N(C)[C@H]7[C@@](O)(C(=O)OC)[C@H](OC(C)=O)[C@]9(CC)C=CCN%10CC[C@]87[C@@H]%109)cc7oc(-c8ccccc8)cc(=O)c67)c(OC)cc5N(C)[C@@H]4[C@](O)(C(=O)OC)[C@H]1OC(C)=O)[C@H]32 | 61.4% |
| COc1ccc(/C=N/NC(=O)c2cccc3cc[nH]c23)cc1O | 55.9% |
| C(=C\c1n(Cc2ccc3ccccc3c2)c(-c2ccccc2)c(-c2ccccc2)[n+]1Cc1ccc2ccccc2c1)/c1ccccc1 | -83.2% (active) |
| CNC(=O)c1c(NC(=O)c2ccc(C(C)C)cc2)sc2c(CN(C)C)c(O)ccc12 | 87.9% |
| CN1C2CCC1CN(c1cnc(C(=O)Nc3cc(F)cc4cccnc34)cn1)C2 | 70.7% |
| CCNC(=O)c1[nH]cc(-c2ccc(OC)cc2)c1-c1cc(OC)c(OC)c(OC)c1 | 72.5% |
| CCC(=O)c1ccc(O)c(OC)c1 | 114% |
| O=C1Nc2ccccc2/C1=C\c1cccc(/C=C2/C(=O)Nc3ccccc32)n1 | -86.4% (active) |
| Cc1ccc2nc3c(cc2c1)CSc1nnc(-c2ccc[nH]c2=S)n1N3 | 97.4% |
| CC(C)CCSc1nc(NNC(N)=O)c(C#N)c(-c2ccccc2)n1 | 46.7% |
| Clc1ccc(C2CC(c3cccc(Nc4ccncc4)c3)=NN2c2cc(Cl)cc(Cl)c2)cc1 (stereo not given) | 104% |
| COc1ccccc1C(C[N+](=O)[O-])c1c(-c2ccccc2)[nH]c2cc(C)ccc12 (stereo not given) | 80.1% |
| COc1cc(NCC(C)(O)CN(CC(C)C)CC(C)C)c2nc(C)ccc2c1 (stereo not given) | 92.4% |
| CCCCCCCCOC(=O)c1ccc(O)c(OC)c1 | 102% |
| N#Cc1ccc(-c2ccc3c(c2)NC(=O)/C3=C\c2ccc[nH]2)cc1 | 24.1% |
| Clc1ccc(C2CC(c3cccc(Nc4ccncc4)c3)=NN2c2ccccc2)cc1 (stereo not given) | -75.9% (active) |
| Fc1ccccc1CSc1ncnc2nc[nH]c12 | 137% |

| Compound | growth |
| --- | --- |
| Clc1nc(Cl)c2ncn(CC3(Cn4cnc5c(Cl)nc(Cl)nc54)COC3)c2n1 | -93.2% (active) |
| Nc1ncc(C#Cc2cncc(NC(=O)c3cccc(C(F)(F)F)c3)c2)c2cccnc12 | 63.1% |
| [O-][n+]1ccccc1CCN(O)CCc1cccc[n+]1[O-] | 101% |
| CC(O)/C=C/C=C/C(O)CC/C=C/C(=O)NCC(C)(C)O (stereo not given) | 109% |
| COc1ccc(/C(C)=N/NC(=O)CSc2nc3ccccc3c(=O)n2Cc2ccc(S(N)(=O)=O)cc2)c(OC)c1 | 104% |
| O=S(=O)(NCCCNc1nccc(-c2c(-c3cccc(O)c3)nc3occn23)n1)c1ccc(F)cc1 | 87.4% |
| COc1ccc(C(=O)/C=C/c2ccc(OCc3ccccc3)c(OC)c2)cc1OC | 51.8% |
| O=S(=O)(NCCCNc1nccc(-c2c(-c3ccccc3)nc3occn23)n1)c1ccc(Cl)cc1 | 104% |
| CC(=O)[C@@H]1CC[C@]2(C(=O)n3ccnc3)CC[C@]3(C)[C@H](CC[C@@H]4[C@@]5(C)Cc6c([nH]c7ccccc67)C(C)(C)[C@@H]5CC[C@]43C)[C@@H]12 | 99.1% |
| O=C(Nc1ccc2ncnc(Nc3ccc(Oc4cccc(F)c4)c(Cl)c3)c2c1)c1ccc(CNCCO)cc1 | 85.5% |
| c1ccc(-c2nn(-c3ccccc3)[n+](-c3ccccc3-c3ccccc3)n2)cc1 | -0.13% (active) |
| Cc1c2c(cc[n+]1Cc1ccc(F)cc1)c1ccc(OCc3cccc(F)c3)cc1n2Cc1cccc(F)c1 | -88.3% (active) |
| COc1cccc(CCC(=O)c2cc3c(N)c(C(=O)Nc4ccccc4)sc3nc2C)c1 | 44.8% |
| C=C(C)[C@@H]1CC[C@]2(C(=O)NCC(=O)OC)CC[C@]3(C)[C@H](CC[C@@H]4[C@@]5(C)Cc6c([nH]c7ccccc67)C(C)(C)[C@@H]5CC[C@]43C)[C@@H]12 | 81.3% |
| COc1cccc(/C=C2\COc3ccc(-c4ccccc4)cc3C2=O)c1 | 13.1% |
| O=C(N=Nc1c(O)[nH]c2ccc(F)cc12)c1cc2ccccc2[nH]1 | 90.2% |
| Nc1ccccc1NC(=O)c1ccc(CN2CCC/C(=C\c3cccc(Cl)c3)C2=O)cc1 | -9.32% (active) |
| O=C(Nc1ccc2cc3ccc(NC(=O)N4CCCCCC4)cc3nc2c1)N1CCCCCC1 | -66.6% (active) |
| NC(=O)c1cccc(-c2ccccc2N2CCCCC2)c1 | 101% |
| COc1ccc(C2CC(n3nnnc3-c3ccccc3)=NN2)cc1 (stereo not given) | 81.4% |
